Measured values published in PubChem BioAssay AID739 (SRMLSC, 2007).
Hit rate of the full screen: of about 98,000 compounds, about 880 (0.9%) were called active. This is one part of a sample in which actives are shown more often than they occur. Rule as the data show it: active = inhibition above about 30%; inactive = the rest.

Assay: phenotypic screen on post-Golgi transport, primary screen (AID 739);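 also: yeast cells grown in 1536-well plates; yeast grown about 18 h at 30C before absorbance read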
Settings: post-Golgi transport phenotypic cell assay; at 10 µM; hits give high values

SMILES | inhibition
COc1ccc2c(c1)CCc1c(C(=O)N3CCc4ccccc4C3)noc1-2 | 40.4% (active)
COC(=O)C1CCN(CC(N)=O)CC1 | 0% (inactive)
Cc1cc(NC(=O)/C=C/C(=O)N(c2ccccc2C)C(C(=O)NC2CCCC2)c2ccc(F)cc2)no1 (configuration not stated) | 0.32% (inactive)
O=C(c1ccc(Cl)cc1)c1ccc(OCC(O)CN2CCCCC2)cc1 (configuration not stated) | 35.1% (active)
Cc1ccc(SCC(=O)Nc2ncc(C)s2)cc1 | -7.09% (inactive)
O=C1C2C3C=CC(C4CC34)C2C(=O)N1/N=C/c1ccc(-c2ccccc2[N+](=O)[O-])o1 (configuration not stated) | 3.37% (inactive)
O=C(Nc1ccccc1)c1nnsc1S(=O)(=O)c1ccc(Cl)cc1 | 76.3% (active)
CCOc1cccc(C(=O)Nc2cccnc2)c1 | 31% (active)
CCOc1ccccc1Nc1nnc(SCc2ccc(C(=O)OC)o2)s1 | -9.05% (inactive)
COC(=O)Nc1ncc(CN2CCCCC2)s1 | -4.67% (inactive)
c1ccc2[nH]c(-c3nc4ccccc4[nH]3)nc2c1 | 30.1% (active)
O=C(COc1ncnc2c(Cl)cc(Cl)cc12)N1CCN(S(=O)(=O)c2ccccc2)CC1 | 18.3% (inactive)
O=C(NCC1CCCO1)c1ccc2ccccc2n1 (configuration not stated) | -3.36% (inactive)
Cc1cc(C)c([N+](=O)[O-])cc1-c1ccc(/C=N/NC(=O)c2nonc2N)o1 | -6.17% (inactive)
CCCCNC(=S)NNC(=O)c1cc(C)on1 | 0.65% (inactive)
FC(F)(F)COc1nc(N2CCCCC2)nc(N2CCNCC2)n1 | 33.5% (active)
CC(Oc1ccc2ccccc2c1)C(=O)NNC(=S)NC(=O)c1ccco1 (configuration not stated) | 43% (active)
O=C(NC1CCN(Cc2ccccc2)CC1)c1ccccc1F | 1.69% (inactive)
COC(=O)c1ccc(CSc2nnc(NC(C)C)s2)cc1 | 36.2% (active)
N#Cc1nc(-c2ccc(OCc3ccccc3)cc2)oc1NCCCN1CCOCC1 | 5.49% (inactive)
CCc1nn(-c2cc(Oc3cccc4ccccc34)nc(-c3ccccc3)n2)c(N)c1C#N | -15.9% (inactive)

SMILES | inhibition
COC(=O)C(NC(=O)c1ccc(OC)cc1)(Nc1ncc(S(=O)(=O)c2ccc([N+](=O)[O-])cc2)s1)C(F)(F)F (configuration not stated) | 6.99% (inactive)
COc1ccc(C(=O)NC(=S)NNC(=O)CCc2ccccc2)cc1 | 0.19% (inactive)
CC(C)CCNc1nc(N2CCCC2)c2c(c1C#N)CCN(C)C2 | -1.14% (inactive)
CC(=O)OCc1cc2cc(C)ccc2[nH]c1=O | 5.81% (inactive)
Cc1nc(Cl)c2oc3ccccc3c2n1 | 12.3% (inactive)
N/C(=N\OC(=O)CCC1CCCCC1)c1ccccn1 | 13.9% (inactive)
Cc1cccc(NC(=O)CSc2nnc(-c3ccco3)o2)c1 | -0.81% (inactive)
Cc1cc(=O)oc2ccc(OCC(=O)O)cc12 | 2.48% (inactive)
CS(=O)(=O)N1CCN(c2ccc(C(=O)NC3C4CC5CC(C4)CC3C5)cc2[N+](=O)[O-])CC1 (configuration not stated) | -5.58% (inactive)
OC(COc1cccc(OCC(O)CN2CCCC2)c1)CN1CCCC1 (configuration not stated) | -2.18% (inactive)
O=C(Nc1cccc(Cl)c1)Nc1nnc(-c2ccccc2)o1 | -5.96% (inactive)
CS(=O)(=O)N(CC(=O)N1CCN(Cc2ccc3c(c2)OCO3)CC1)c1ccc2c(c1)OCO2 | 6.95% (inactive)
COc1ccc(C2CC(c3ccccc3)Nc3ncnn32)cc1 (configuration not stated) | 4.34% (inactive)
Cc1ccc(C(=O)c2c(NC(=O)c3ccccc3)sc(C)c2C)cc1 | 0% (inactive)
Cc1ccc(/C=N/NC(=O)C(NC(=O)c2ccccc2)c2n[nH]c(=O)c3ccccc23)cc1 (configuration not stated) | 0.64% (inactive)
COc1cc(/C=C(/NC(=O)c2ccccc2)C(=O)Nc2cccc(O)c2)c([N+](=O)[O-])cc1OC | -17.3% (inactive)
CC(C)c1ccc(NS(=O)(=O)c2cn(C)c(=O)n(C)c2=O)cc1 | 76% (active)
O=C(O)C1CCCN(S(=O)(=O)c2cccc3cccnc23)C1 (configuration not stated) | -3.64% (inactive)
CC(=O)Nc1ccccc1C(=O)C(=O)Nc1ccc(F)cc1 | -1% (inactive)
O=C(c1cccnc1NCc1ccccc1)N1CCOCC1 | -0.34% (inactive)
O=C(NCCc1ccccc1)/C(=C\c1ccc([N+](=O)[O-])cc1)NC(=O)c1ccccc1 | 4.97% (inactive)

SMILES | inhibition
O=C(COc1ccccc1F)NC1CC1 | 15.2% (inactive)
Cn1nc([N+](=O)[O-])nc1Sc1ccc(C(C)(C)C)cc1 | 0.31% (inactive)
OC(c1ccccc1)c1nccn1Cc1ccccc1 (configuration not stated) | -6.53% (inactive)
CC1(C)CCCC2=C1CC1C(=O)N(c3ccccc3)C(=O)C1C2 (configuration not stated) | -1.13% (inactive)
O=C(Nc1ccc(Cl)cc1)c1ccsn1 | 8.05% (inactive)
Cc1cc(C)c2nc(NC(=O)C3CCCO3)sc2c1 (configuration not stated) | -4.03% (inactive)
COc1cc(Cl)c(S(=O)(=O)N2CCN(Cc3ccc4c(c3)OCO4)CC2)cc1Cl | 38.9% (active)
O=C(NC1CCCCC1)C1CCCN(S(=O)(=O)c2cccs2)C1 (configuration not stated) | -9.88% (inactive)
CCc1ccc(NC(=O)CSc2nc3ccccc3c(=O)n2CCN2CCOCC2)cc1 | 0% (inactive)
O=S(=O)(c1ccc(F)cc1)n1ccc(-c2cnc(-c3ccccc3)s2)n1 | -10% (inactive)
CCCc1ccc(OCC(=O)NNC(=S)NC(=O)c2ccco2)cc1 | 27.3% (inactive)
CC(C)c1nc(N2CCOCC2)c(C#N)c2c1COC(C)(C)C2 | -8.94% (inactive)
O=C1c2ccccc2C2=Nc3ccccc3SC(c3ccccc3F)C12 (configuration not stated) | 103% (active)
Cc1ccc(CCN2CC(C(=O)O)CC2=O)cc1 (configuration not stated) | -4.77% (inactive)
CC(CNC(=O)c1ccc(Br)o1)NC(=O)c1ccc(Br)o1 (configuration not stated) | 36.5% (active)
Cc1ccccc1/[N+]([O-])=C/c1ccncc1 | -1.29% (inactive)
Cc1nc2ccc(NC(=O)C(F)(F)F)cc2o1 | -13.7% (inactive)
CCC(=O)c1ccc(OCC(O)CN2CC(C)OC(C)C2)cc1 (configuration not stated) | 2.21% (inactive)
CC1CC2=C(CC1/C=N/NC(N)=S)C(C)(C)CCC2 (configuration not stated) | 100% (active)
CCCn1nc2cc(C(=O)NCc3ccccc3)ccc2c1OCC | 2.26% (inactive)
